From PubChem BioAssay AID1851 (National Center for Advancing Translational Sciences (NCATS), 2009)
The campaign covered roughly 16,000 compounds. About 2,600 (16%) were called active. Not shown: some 20% with an inconclusive outcome. These entries were drawn from the full list. A number with no mark means an inactive call. The call rests on the fitted dose curve; in most records, active means well fitted curve in the direction sought with a large enough effect; inconclusive means small, poorly fitted or top-dose-only effect, or effect the other way; inactive means no such curve, though single readings can be large or run the other way.

Each compound was assayed against Cytochrome P450 2D6 (Homo sapiens) (UniProt P10635) (assay: Cytochrome panel assay with activity outcomes). Details: recombinant CYP, pro-luciferin dealkylation, luminescence, p450-cyp2d6; series mostly up to 57.1 µM; activity, negative = inhibition: at the top concentration.
Cytochrome P450 2D6 (Homo sapiens), sequence (P10635 whole entry, looked up): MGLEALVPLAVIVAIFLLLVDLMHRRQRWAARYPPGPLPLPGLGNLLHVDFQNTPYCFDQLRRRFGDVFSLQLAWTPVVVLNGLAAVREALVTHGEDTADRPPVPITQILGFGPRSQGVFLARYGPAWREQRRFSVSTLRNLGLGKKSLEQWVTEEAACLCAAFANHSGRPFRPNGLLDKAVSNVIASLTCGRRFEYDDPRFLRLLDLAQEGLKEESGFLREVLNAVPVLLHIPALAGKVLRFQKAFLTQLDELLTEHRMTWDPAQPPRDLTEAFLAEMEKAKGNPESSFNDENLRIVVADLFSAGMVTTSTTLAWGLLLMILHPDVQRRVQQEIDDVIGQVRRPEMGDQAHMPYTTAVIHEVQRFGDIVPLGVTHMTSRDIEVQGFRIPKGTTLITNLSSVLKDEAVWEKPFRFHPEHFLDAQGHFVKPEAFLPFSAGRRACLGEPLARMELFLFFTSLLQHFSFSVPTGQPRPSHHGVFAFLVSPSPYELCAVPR
On the % scale 0 is the no-effect control and ±100 the full control effect.

Row | Compound | activity, negative = inhibition | AC50
1 | O=[N+]([O-])c1ccc(N2CCN(Cc3ccccc3)CC2)c(S(=O)(=O)N2CCOCC2)c1 | -18.2% | –
2 | O=c1c(-c2cccs2)nc2cncnc2n1Cc1ccccc1 | -2.29% | –
3 | Cc1ccc(C(=O)Nc2ccccc2Oc2ccccc2)cc1[N+](=O)[O-] | -27% | –
4 | O=C(NCC1CCCO1)C(c1cccnc1)N(C(=O)Cc1cccs1)c1cccnc1 (centres undefined) | 11.9% | –
5 | N#Cc1cccc(-c2nccc(-n3ccnc3)n2)c1 | – | 12.6 µM (active)
6 | COCCNC(=O)C1CC(c2cccc(OC)c2)=NO1 (centres undefined) | -0.287% | –
7 | CCOCCCn1cnc2c(c1=O)c1nc3ccccc3nc1n2-c1ccccc1 | -6.76% | –
8 | Cc1cc(C(=O)C(=O)NC(C)C)c(C)n1-c1ccc([N+](=O)[O-])cc1 | 18.9% | –
9 | O=c1c(C=Nc2ccc(Oc3ccccc3)cc2)c[nH]n1-c1cccc(Cl)n1 | -11.3% | –
10 | CC(C)(C)C(=O)Nc1ccnc(-c2cccnc2)n1 | 15.9% | –
11 | COc1cccc(/C=c2/s/c(=C(\C#N)C(=O)N3CCOCC3)n(-c3ccccc3)c2=O)c1 | 21.4% | –
12 | CCCCCCN(CCCCCC)C(=O)Cc1c(-c2ccc(F)cc2)[nH]c2ccccc12 | -3.8% | –
13 | Cc1cccc(NC(=S)NNC(=O)CC(C)O)c1C (centres undefined) | -3.05% | –
14 | CCc1c(C)sc(NC(=O)OC)c1C(N)=O | -1.65% | –
15 | CC(=O)NS(=O)(=O)c1ccc(NC(=S)NC(=O)c2ccco2)cc1 | 0.0503% | –
16 | O=C(CSc1nc2ccccc2c(=O)n1CCCC(=O)N1CCCC1)NCc1ccco1 | -10.9% | –
17 | O=C(Oc1ccc2c(c1)CN(Cc1ccccc1)CO2)c1ccccc1 | – | 0.501 µM (active)
18 | CC(=O)OC[C@@H]1O[C@@H](O/N=C2/C[C@@H](O)[C@@H](O)[C@@H]3[C@@H]4C(=O)N(Cc5ccc6c(c5)OCO6)C(=O)[C@H]4CC[C@H]23)[C@H](OC(C)=O)[C@H](OC(C)=O)[C@@H]1OC(C)=O | – | 3.16 µM (active)
19 | CCS(=O)(=O)N1CCC(C(=O)NCCCOC)CC1 | -5% | –
20 | Cc1c(C(=O)Nc2cccc(C(F)(F)F)c2)oc2ccc(S(=O)(=O)N3CCOCC3)cc12 | -8.55% | –
21 | Cc1ccccc1-n1nc2c(c1NC(=O)c1c(-c3ccccc3Cl)noc1C)CSC2 | 0.2% | –
22 | Cc1ccc(C)c(N2CCN(C(=O)c3ccc4nc(-c5ccco5)c(-c5ccco5)nc4c3)CC2)c1 | – | 3.16 µM (active)
23 | Cc1cc(C)n(-c2cc(N3CCN(S(=O)(=O)c4ccc(C)c(C)c4)CC3)ccc2[N+](=O)[O-])n1 | – | 0.501 µM (active)
24 | CC(=O)OC[C@@H]1O[C@@H](O/N=C2/C[C@@H](O)[C@@H](O)[C@@H]3[C@@H]4C(=O)N(Cc5ccc6c(c5)OCO6)C(=O)[C@H]4CC[C@@H]23)[C@H](OC(C)=O)[C@H](OC(C)=O)[C@@H]1OC(C)=O | -5.23% [at 11.4 µM] | –
25 | CCCCCCCCCCCCCCCCCCc1ccc(C(=O)/C=C\C(=O)O)cc1 | 2.49% | –
26 | Cn1cccc1C(=O)N1CCC2(CCCN(Cc3ccccc3)C2)CC1 | – | 10 µM (active)
27 | COc1ccc(NC(=O)c2ccc(COc3ccccc3)o2)cc1 | 25.3% | –
28 | Cc1cccc(NC(=O)Cn2cccc2)c1 | -5.49% | –
29 | CSc1nnc2c(n1)OC(C)N(C(=O)c1ccccc1)c1ccccc1-2 (centres undefined) | -6.63% | –
